The whole screen tested about 350,000 compounds, of which about 1,300 (0.37%) were called active. The sample holds actives, similar compounds and a random draw of the others, so the mix is not that of the screen. A number with no mark means an inactive call. No stated cut-off is given here; in the data, active means response mostly above about 7.3% (no sharp cut-off); inactive means mostly below about 5.4%.
assay: yeast vacuolar ATPase proton transport modulators – pHLuorin cytosolic pH fluorescence, primary screen (AID 504577); further: actives read high; conditions: S. cerevisiae, at 10 µM, hits give high values

For `CC(=O)Nc1ccc(C(=O)C(Cc2ccccc2)N(C)C)cc1` (stereo not given), the response was 8.72% (active).
In the case of `COc1cccc(N2C(=O)NC(=O)/C(=C\c3ccc([N+](=O)[O-])s3)C2=O)c1`, the response is reported as 125% (active).
For `O=C1NC(=O)N(c2ccccc2)C(=O)/C1=C/c1ccc([N+](=O)[O-])s1`, the response was 102% (active).
With `Cc1ccccc1N1C(=O)NC(=O)/C(=C\c2cc(C)n(C)c2C)C1=O` the response was 13.8% (active).

Going from `CCN(CC)C(=O)c1ccc(NC(=O)c2sccc2-c2ccccc2)cc1` to `O=C(COC(=O)Cc1ccccc1)Nc1ccc(F)cc1`, the response rises from -3.45% to -1.24%.

Going from `COc1ccc(Br)cc1CNCCc1cccc(Cl)c1` to `CCOC(=O)C(O)(c1ccc(N=Cc2ccccc2O)c(C)c1)C(F)(F)F` (stereo not given), the response falls from 1.48% to -2.77%.

Going from `N=c1ccccn1Cc1ccccc1` to `O=c1[nH]c(CN2CC=C(c3ccccc3)CC2)nc2scc(-c3cccs3)c12`, the response falls from -1.95% to -2.27%.

Compared with `CN1CCC[C@@H]1CCO[C@](C)(c1ccccc1)c1ccc(Cl)cc1`, `O=C1NC(=O)N(c2ccc(F)cc2)C(=O)/C1=C/c1ccc2c(c1)CCCN2Cc1ccccc1` is higher in response: -5.35% for the first, 1.07% for the second.

Going from `COc1ccc(N2C(=O)/C(=C/c3ccco3)C(=O)NC2=S)cc1` to `Cc1c(C(=O)O)cccc1-n1c(C)cc(/C=C2\C(=O)NC(=O)N(c3ccc4c(c3)OCO4)C2=O)c1C`, the response falls from 8.65% to -0.49%.

First: CCCC(C)n1[nH]c(=O)c2c1NC(=O)CSC2c1ccc(OC)c(OC)c1 (stereo not given)
Second: Cc1ccc(-n2c(C)cc(/C=C3\C(=O)NC(=O)N(C)C3=O)c2C)cc1C
The response of the first is higher: 1.43% for the first, -0.72% for the second.

Going from `CNC(=O)N(C)c1nnc(C(C)(C)C)s1` to `CC(=O)N(C1=NCCCS1)c1ccccc1F`, the response falls from 2.46% to 0.19%.

Going from `CC12CCC(O)CC1CCC1C2CCC2(C)C(C(=O)CC(O)C(F)(F)F)CCC12` (stereo not given) to `Cc1nc2nc(C)c(CCC(=O)N3CCC4(CC3)OCCO4)c(C)n2n1`, the response falls from 5.09% to -4.03%.
